In PubChem BioAssay (NCI):
Compounds without any hit were thinned out: in the full panel of roughly 83,000, 20% have a hit.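 Plates (96-well) were seeded with cells, treated with compound at one concentration, and incubated for 48 hours before percent growth was determined.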 Values without a mark were called inactive. The source made the active and inactive calls. How the source made its calls: active means growth percent below 10; inactive means the rest.

test system: BT-549 breast; test: NCI-60 one-dose screen, 48 h (100 = growth as untreated, 0 = no growth, -100 = all killed); conditions: 10 µM unless noted

| SMILES | growth |
| --- | --- |
| COCCOc1cc2ncnc(N3CCN(c4ncc(S(=O)(=O)N5CCCCC5)cn4)CC3)c2cc1OCCOC | 105% |
| COC(=O)[C@]1(C)CCC[C@]2(C)[C@H]3C[C@H]4C(C(C)C)=C[C@]3(CC[C@H]21)[C@@H]1C(=O)CC[C@H](OCCC#N)[C@@H]14 | 87.5% |
| O=C(O)CCN1C(=O)/C(=C/C(Cl)=C/c2ccccc2)SC1=S | 16.9% |
| O=C(/C=C/c1cccc(Cl)c1)c1ccc(Nc2nc(Nc3ccc(F)cc3)nc(Nc3ccc(Cl)cc3)n2)cc1 | 172% |
| CC(C)(Sc1cc(C(C)(C)C)c(O)c(C(C)(C)C)c1)Sc1cc(C(C)(C)C)c(OC(=O)CCCC(=O)O)c(C(C)(C)C)c1 | 64.9% |
| Fc1cc2c(cc1Cl)N(c1ncnc3ccc(-c4ccc5n[nH]nc5c4)cc13)CC2 | 88.2% |
| CCSC(SCC)c1ccc(Cl)cc1 | 112% |
| O=C(Nc1nc2ccc(C(=O)N3CCN(/C=C/c4ccccc4)CC3)cc2s1)c1ccc(NCCc2ccccc2)c([N+](=O)[O-])c1 | 71.9% |
| O=S(=O)(Nc1cc(F)cc(Cl)c1)c1ccc(-c2cnc(C3CC3)o2)cc1 | 40.6% |
| COC(=O)c1c(C)nc(C)c2c1C(=O)C(Br)=C(NCc1ccccc1)C2=O | 50.9% |
| COc1cc2c(c(OC)c1OC)CCC(c1cccc(C(=O)Nc3ccc(C#N)cc3)c1)O2 (stereo not given) | 27.2% |
| O=C1c2ccccc2-c2c1c1c(=O)[nH]c3ccccc3c1n2Cc1ccccc1 | 29.5% |
| O=C1c2c(c3c4ccccc4[nH]c3c3ccc4ccccc4c23)C(=O)N1CCN1CCNCC1 | 93.5% |
| CC(C)=CCCC(C)c1ccc(C)c2c1OCN(CCCCCO)C2 (stereo not given) | 72.1% |
| COc1ccc(/C=N/NC(=O)c2ccc(-n3cc(-c4ccccc4)nn3)cc2)cc1OC | 92.9% |
| CCN(CC)S(=O)(=O)c1ccc(S(=O)(=O)N2CCC[C@@H](C(=O)N3CCN(c4nc(C(C)C)no4)CC3)C2)cc1 | 62.9% |
| Cc1cc(N2CCN(CC(=O)Nc3ccc4c(ccn4C)c3)CC2)nc(N2CCCCCC2)n1 | 89.7% |
| COc1ccc(Nc2ncc(Br)c(NCCCNC(=O)c3cccs3)n2)cc1 | 45.6% |
| NC(=O)C(=O)c1ccccc1NC=O | 107% |
| N#Cc1ccc2c(c1)C(=O)c1c-2n(CCCN)c(=O)c2cc([N+](=O)[O-])ccc12 | -100% (active) |

| SMILES | growth |
| --- | --- |
| c1ccc(Cn2cc3c(c2)-c2oncc2CC3)cc1 | 82.9% |
| O=C(CSC(=S)n1cnnc1)NC(=O)c1ccccc1 | 102% |
| O=C1/C(=C\c2ccc3nccnc3c2)SC(=S)N1CCc1ccc(O)cc1 | 96.5% |
| COc1c(B(O)O)cccc1-c1nc2c(F)cc3[nH]ncc3c2c2c1CCCC2 | -46.1% (active) |
| COc1c(B(O)O)cccc1-c1cc(C)c2c(ccc3[nH]ncc32)n1 | 23.1% |
| CSc1nnc(-c2cc3c([nH]c4ccccc43)c(-c3cccc(O)c3)n2)n1-c1ccccc1 | 37.6% |
| C=C1C(=O)O[C@H]2[C@H]1CC/C(Cn1cc(-c3ccccc3)nn1)=C\CC[C@@]1(C)O[C@@H]21 | -61.1% (active) |
| C=C(CBr)[C@@H]1CC[C@]2(C(=O)O)CC[C@]3(C)[C@H](CC[C@@H]4[C@@]5(C)CCC(=O)C(C)(C)[C@@H]5CC[C@]43C)[C@@H]12 | 84% |
| CCNCCNc1cc(C2CCCCC2)c(C#N)c2nc3ccccc3n12 | -19.7% (active) |
| COc1cc2c(c(OC)c1OC)CCC(c1cccc(C(=O)Nc3cccc(Cl)c3)c1)O2 (stereo not given) | 67.5% |
| CCCCCCCC[C@@H]1N[C@@H](C(=O)OC)Cc2c1[nH]c1ccccc21 | 105% |
| CC(=O)Oc1ccc(/C(=C(\C)c2ccc(Cl)cc2)c2ccc(OCCN3CCCCC3)cc2)cc1 | 73.5% |
| COc1ccc2cc1Oc1ccc(cc1)C[C@H]1c3c(cc4c(c3Oc3cc5c(cc3OC)CCN(C)[C@@H]5C2)OCO4)CCN1C | 52% |
| CC(=O)c1c(C)nc2ccccc2c1/C=C/c1ccc(F)cc1 | 87.1% |
| CN(/C(N)=N/N=C/c1c2ccccc2cc2ccccc12)C1CCCCC1 | 67.7% |
| CCOC(=O)n1ccn(C)c1=S | 98.7% |
| Cc1cn(-c2cc(NC(=O)c3cncc(C#Cc4cnc(N)c5ncccc45)c3)cc(C(F)(F)F)c2)cn1 | 75.3% |
| O=C(Cn1cc(CSc2nc3ccccc3o2)nn1)Nc1ccc(F)cc1F | 113% |
| Cc1c2cnccc2c(C)c2c1c1cc(C#N)ccc1n2C | -62% (active) |
| CNC(=O)c1ccccc1Oc1nc(Nc2cc(OC)c(OC)c(OC)c2)ncc1Br | 62.7% |
